# Test results from the supplement of paper PMC12067926.
# Columns and labels:
# Experiment in all cases: relative growth (AUC of 72 h growth curve relative to DMSO control, dAUC) (ratio); higher = more growth (less inhibition), active = hit call of the paper
# Conditions in all cases: 20 µM;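 active = growth AUC significantly below the DMSO wells by Dunnett test; inactive = the rest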
# [1] = system: Aeromonas 1 (Aeromonas sp. AE235)
# Summary of the method: (§1)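 Growth was followed as A600, read hourly for 72 h on a plate reader after brief shaking. Isolates from Icelandic stream sediments and Silwood Park soil, and whole sediment communities, were first grown to carrying capacity in Luria–Bertani medium and then diluted 1:100 into 96-well plates with each chemical at 20 µM (1% DMSO). Relative growth (dAUC) is the spline-integrated area under the curve scaled to the mean of the DMSO controls, and the values are averages of three biological replicates.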
# [2] = system: Aeromonas 2 (Aeromonas sobria)
# Summary of the method: as §1
# [3] = system: Aeromonas 3 (Aeromonas popoffii)
# Summary of the method: as §1
# [4] = system: Argrobacterium 1 (Agrobacterium sp.)
# Summary of the method: as §1
# [5] = system: Arthrobacter 1 (Arthrobacter humicola)
# Summary of the method: as §1
# [6] = system: Arthrobacter 2 (Arthrobacter humicola)
# Summary of the method: as §1
# [7] = system: Arthrobacter 3 (Arthrobacter sp.)
# Summary of the method: as §1
# Community 10 = system: Community 10
# Summary of the method: as §1
# Community 4 = system: Community 4
# Summary of the method: as §1
# Community 6 = system: Community 6
# Summary of the method: as §1
# Community 7 = system: Community 7
# Summary of the method: as §1
# Community 8 = system: Community 8
# Summary of the method: as §1
# Community 9 = system: Community 9
# Summary of the method: as §1
# [8] = system: Flavobacterium 1 (Flavobacterium glaciei)
# Summary of the method: as §1
# [9] = system: Flavobacterium 2 (Flavobacterium succinicans)
# Summary of the method: as §1
# [10] = system: Hymenobacter 1 (Hymenobacter glaciei)
# Summary of the method: as §1
# [11] = system: Microbacterium 1 (Microbacterium arborescens)
# Summary of the method: as §1
# [12] = system: Neobacillus 1 (Neobacillus soli)
# Summary of the method: as §1
# [13] = system: Oryzobacter 1 (Oryzobacter terrae)
# Summary of the method: as §1
# [14] = system: Paenibacillus 1 (Paenibacillus castaneae)
# Summary of the method: as §1
Compound,relative growth [1],relative growth [2],relative growth [3],relative growth [4],relative growth [5],relative growth [6],relative growth [7],relative growth (Community 10),relative growth (Community 4),relative growth (Community 6),relative growth (Community 7),relative growth (Community 8),relative growth (Community 9),relative growth [8],relative growth [9],relative growth [10],relative growth [11],relative growth [12],relative growth [13],relative growth [14]
CC(C)N(C)S(=O)(=O)NC(=O)c1cc(-n2c(=O)cc(C(F)(F)F)n(C)c2=O)c(F)cc1Cl,0.995 (inactive),1.02 (inactive),1.01 (inactive),1.03 (inactive),1.1 (inactive),1.01 (inactive),1.07 (inactive),0.909 (inactive),1.13 (inactive),1.03 (inactive),1.06 (inactive),1.08 (inactive),1.14 (inactive),1 (inactive),0.978 (inactive),1.04 (inactive),1 (inactive),0.98 (inactive),1.02 (inactive),0.99 (inactive)
Cc1ccc(/N=C/N(C)/C=N/c2ccc(C)cc2C)c(C)c1,0.991 (inactive),0.995 (inactive),1 (inactive),0.984 (inactive),0.964 (inactive),0.821 (inactive),1.04 (inactive),0.922 (inactive),0.905 (inactive),0.969 (inactive),1.16 (inactive),1.05 (inactive),0.961 (inactive),1.02 (inactive),1 (inactive),1.04 (inactive),1.05 (inactive),0.964 (inactive),1.03 (inactive),0.969 (inactive)
Cc1nc(N(C)C)nc(OC(=O)N(C)C)c1C,0.991 (inactive),0.948 (inactive),0.968 (inactive),0.962 (inactive),0.924 (inactive),0.847 (inactive),0.932 (inactive),0.979 (inactive),0.871 (inactive),0.942 (inactive),1.12 (inactive),0.951 (inactive),0.938 (inactive),0.924 (inactive),0.965 (inactive),0.864 (inactive),0.988 (inactive),0.928 (inactive),0.936 (inactive),0.942 (inactive)
CC(C1CC1)C(O)(Cn1cncn1)c1ccc(Cl)cc1 (configuration not stated),0.97 (inactive),0.942 (inactive),0.964 (inactive),1.09 (inactive),0.89 (inactive),0.961 (inactive),0.944 (inactive),1.02 (inactive),1.01 (inactive),1.02 (inactive),1.02 (inactive),1.04 (inactive),0.989 (inactive),0.999 (inactive),0.955 (inactive),1.03 (inactive),0.987 (inactive),0.985 (inactive),0.982 (inactive),0.959 (inactive)
COP(=S)(OC)SCN1C(=O)c2ccccc2C1=O,1.02 (inactive),1.03 (inactive),1.01 (inactive),0.987 (inactive),0.962 (inactive),0.748 (inactive),1.09 (inactive),,1.02 (inactive),1.03 (inactive),1.04 (inactive),1.02 (inactive),1.04 (inactive),0.982 (inactive),0.975 (inactive),1.02 (inactive),0.992 (inactive),1.03 (inactive),0.954 (inactive),1.06 (inactive)
N#Cc1nn(-c2c(Cl)cc(C(F)(F)F)cc2Cl)c(N)c1[S+]([O-])C(F)(F)F (configuration not stated),0.981 (inactive),0.935 (inactive),1 (inactive),1.01 (inactive),0.911 (inactive),0.914 (inactive),0.853 (inactive),1.05 (inactive),1.07 (inactive),1.06 (inactive),0.995 (inactive),1.05 (inactive),1.04 (inactive),0.977 (inactive),1.01 (inactive),1.05 (inactive),1 (inactive),0.993 (inactive),0.998 (inactive),1.02 (inactive)
C[C@@H]1[C@@H](c2ccc(Cl)cc2)SC(=O)N1C(=O)NC1CCCCC1,1.02 (inactive),1.02 (inactive),1.01 (inactive),1.04 (inactive),0.906 (inactive),0.925 (inactive),1.02 (inactive),1.03 (inactive),0.946 (inactive),1.02 (inactive),1.05 (inactive),1.05 (inactive),1.05 (inactive),0.937 (inactive),1.02 (inactive),1.12 (inactive),1.04 (inactive),1.06 (inactive),0.912 (inactive),1.02 (inactive)
CO/N=C(/C(=O)OC)c1ccccc1CO/N=C(\C)c1cccc(C(F)(F)F)c1,0.966 (inactive),0.929 (inactive),0.961 (inactive),1.07 (inactive),0.928 (inactive),0.876 (inactive),0.97 (inactive),0.708 (inactive),0.822 (inactive),0.809 (inactive),1.05 (inactive),0.968 (inactive),0.784 (inactive),0.975 (inactive),0.943 (inactive),1.05 (inactive),0.99 (inactive),1 (inactive),1.26,0.9 (inactive)
N#Cc1c(Cl)c(Cl)c(Cl)c(C#N)c1Cl,1.04 (inactive),0.898 (inactive),1.01 (inactive),0.958 (inactive),0.567 (active),0.136 (active),0.599 (active),0.896 (inactive),1.08 (inactive),0.965 (inactive),0.891 (inactive),1.02 (inactive),0.784 (inactive),0.681 (active),0.543 (active),0.352 (active),1.06 (inactive),0.966 (inactive),0.632 (active),0.0717 (active)
COCc1cnc(C2=NC(C)(C(C)C)C(=O)N2)c(C(=O)O)c1 (configuration not stated),0.932 (inactive),0.973 (inactive),1 (inactive),1 (inactive),0.954 (inactive),1.01 (inactive),0.931 (inactive),0.96 (inactive),0.84 (inactive),0.937 (inactive),1.14 (inactive),0.983 (inactive),0.959 (inactive),0.978 (inactive),1 (inactive),1.02 (inactive),1.02 (inactive),0.961 (inactive),1.05 (inactive),0.966 (inactive)
C#CCN1C(=O)COc2cc(F)c(N3C(=O)C4=C(CCCC4)C3=O)cc21,0.987 (inactive),0.969 (inactive),0.982 (inactive),0.996 (inactive),1.03 (inactive),0.974 (inactive),0.979 (inactive),,0.951 (inactive),0.959 (inactive),1.07 (inactive),1.01 (inactive),0.923 (inactive),0.957 (inactive),0.977 (inactive),1.06 (inactive),1.04 (inactive),1.01 (inactive),1.04 (inactive),0.935 (inactive)
Nc1c(Cl)c(F)nc(OCC(=O)O)c1Cl,0.974 (inactive),1 (inactive),0.991 (inactive),1.03 (inactive),1.1 (inactive),1.02 (inactive),0.991 (inactive),,1.07 (inactive),1.01 (inactive),1.01 (inactive),1.04 (inactive),1.03 (inactive),1.07 (inactive),0.993 (inactive),1.03 (inactive),1.02 (inactive),1.04 (inactive),1.01 (inactive),1.03 (inactive)
N#Cc1sc2c(=O)c3ccccc3c(=O)c=2sc1C#N,0.852 (inactive),0.905 (inactive),1.07 (inactive),1.09 (inactive),0.649 (active),0.193 (active),0.557 (active),,1.12 (inactive),1.12 (inactive),1.06 (inactive),1.06 (inactive),1.09 (inactive),0.359 (active),1.05 (inactive),0.709 (inactive),0.965 (inactive),1 (inactive),0.898 (inactive),0.928 (inactive)
COc1ccc(-c2ccccc2)cc1NNC(=O)OC(C)C,0.954 (inactive),0.947 (inactive),1.02 (inactive),0.937 (inactive),0.913 (inactive),0.87 (inactive),0.932 (inactive),,0.882 (inactive),0.886 (inactive),0.932 (inactive),0.986 (inactive),0.868 (inactive),0.888 (inactive),0.898 (inactive),0.987 (inactive),1.06 (inactive),0.89 (inactive),1.02 (inactive),0.873 (inactive)
O=C(Nc1ccc(F)cc1F)c1cccnc1Oc1cccc(C(F)(F)F)c1,1.03 (inactive),0.98 (inactive),1.01 (inactive),1.02 (inactive),1.06 (inactive),1 (inactive),1.07 (inactive),,1.08 (inactive),0.987 (inactive),1.04 (inactive),0.97 (inactive),1.11 (inactive),1.09 (inactive),1.03 (inactive),1.05 (inactive),0.997 (inactive),1.06 (inactive),1.03 (inactive),0.937 (inactive)
CC(C)N1C(=O)c2ccccc2NS1(=O)=O,0.965 (inactive),0.994 (inactive),0.991 (inactive),0.998 (inactive),1.03 (inactive),1.05 (inactive),1.13 (inactive),,0.932 (inactive),0.962 (inactive),1.02 (inactive),0.996 (inactive),1.01 (inactive),1.09 (inactive),1.02 (inactive),1.09 (inactive),0.977 (inactive),1.04 (inactive),1.02 (inactive),0.96 (inactive)
N#CCNC(=O)c1cnccc1C(F)(F)F,1.01 (inactive),0.97 (inactive),1.03 (inactive),0.992 (inactive),0.965 (inactive),0.882 (inactive),0.96 (inactive),,0.954 (inactive),0.919 (inactive),1.01 (inactive),0.986 (inactive),0.902 (inactive),0.973 (inactive),0.944 (inactive),0.973 (inactive),1.01 (inactive),0.935 (inactive),1.09 (inactive),0.935 (inactive)
